Experimental data published in PubChem BioAssay (NCATS).
Active and inactive are the calls of the source. Calls come from the whole dose curve; as a rule, active = well fitted activation curve with a large enough effect; inconclusive = small, poorly fitted or top-dose-only effect; inactive = flat fitted curve, though single readings scatter.

assay: Cellular Toxicity (caspase-3) Mesangial (AID 660); settings: mesangial cells, normalized: DMSO 0%, 100 µM tamoxifen 100%; series mostly up to 91.7 µM;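 note: combined caspase 3 and 7 activity read by Caspase-Glo luminescence; cells exposed to compound for 16 h before the caspase read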
Text: NIH Chemical Genomics Center [NCGC]
NIH Molecular Libraries Screening Centers Network [MLSCN]
National Institutes of Environmental Health Sciences [NIEHS]
National Toxicology Program [NTP]
We have developed a 1536-well cell-based assay for quantitative high throughput screening (qHTS) against a number of cell lines to determine in vitro caspase 3/7 of small molecules. This particular assay uses the mesangial cell line which is derived from normal human renal glomeruli.
NCGC Assay Protocol Summary:
The Caspase-Glo 3/7 assay (Promega) is a homogeneous method to measure caspase-3 and caspase-7 activities in cultured cells. The quantitation of caspase 3/7 activity is based on the cleavage of a peptide-aminoluciferin substrate. After caspase cleaves the substrate the free aminoluciferin is liberated and serves as the substrate of luciferase, which generates the light. The luminescent signal is proportional to amount of caspase 3/7 activity present.
Using the Caspase-Glo 3/7 assay, the amount of caspase 3/7 activity was measured in the mesangial cell line with complete culture medium following compound treatment for 16 hours. The assay was performed in opaque white 1536-well plates. In the screen, tamoxifen and doxorubicin were used as positive controls. Library compounds were measured for their ability to cause the activation of caspase 3/7 in the cell line, as reflected by an increase in luminescence signal, in a concentration-dependent manner. Data were normalized to the controls for basal activity (DMSO only) and 100% stimulation (100 uM tamoxifen). AC50 values were determined from concentration-response data modeled with the standard Hill equation.
qHTS protocol for caspase 3/7 assay in mesangial cell line
[Step] [Parameter] [Value] [Description]
1. Reagent; 5 uL; 1000 mesangial cells/well
2. Time; 5 hr; 37 °C incubation
4. Controls; 23 nL; Tamoxifen 0.23 uM to 100 uM & doxorubicin 7.0 pM to 100 uM
5. Time; 16 hr; 37 °C incubation
6. Reagent; 5 uL; Caspase-Glo 3/7 reagent
7. Time; 20 min; Room Temperature
8. Detection; Luminescence; Viewlux plate reader
Keywords: caspase 3/7, apoptosis, mesangial cell line, luminescence, NTPHTS, NTPHTS_NCGC, NIEHS, EPA, DSSTox, MLSMR, MLSCN, NIH Roadmap, qHTS, NCGC

Structure (SMILES)	outcome
O=C1c2c(O)cccc2Cc2cccc(O)c21	inactive
O=C1O[C@H]([C@@H](O)CO)C(O)=C1O	inactive
[Cl][In]([Cl])[Cl]	inactive
Oc1cccc(O)c1	inactive
CN(C)CCC=C1c2ccccc2CCc2ccccc21	inactive
CCCCCCCCCCCCOS(=O)(=O)O	inactive
NCCNCCNCCNCCN	inactive
NCCNCCNCCN	inactive
Cc1cc(CC(=O)O)n(C)c1C(=O)c1ccc(Cl)cc1	inactive
COc1ccccc1O	inactive
Cc1c(O)cccc1C(=O)N[C@@H](CSc1ccccc1)[C@H](O)CN1C[C@H]2CCCC[C@H]2C[C@H]1C(=O)NC(C)(C)C	inactive
NC(=O)N/N=C/c1ccc([N+](=O)[O-])o1	inactive
COC(=O)C1=C(C)NC(C)=C(C(=O)OC)C1c1ccccc1[N+](=O)[O-]	inactive
Cc1cc2nc3c(=O)[nH]c(=O)nc-3n(C[C@H](O)[C@H](O)[C@H](O)CO)c2cc1C	inactive
Nc1ccc(S(=O)(=O)Nc2nccs2)cc1	inactive
CC12CCC(CC1)C(C)(C)O2	inactive
NC(=O)c1ncn([C@@H]2O[C@H](CO)[C@@H](O)[C@H]2O)n1	inactive
C[C@]12C[C@H](O)[C@H]3[C@@H](CCC4=CC(=O)CC[C@@]43C)[C@@H]1CC[C@@H]2C(=O)CO	inactive
CC1(C)[C@@H]2CC[C@@]1(C)C(=O)C2	inactive
CCCCOC(=O)c1ccc(O)cc1	inactive
